Measurements reported in PubChem BioAssay (NCATS).
Values joined by “and” are separate entries in the source; they are usually repeats but may differ in a detail not shown here. Equal values may be shown once. Records with an inconclusive call do not appear. Active and inactive are the calls of the source. Calls come from the whole dose curve; as a rule, active = well fitted curve in the direction sought with a large enough effect; inconclusive = small, poorly fitted or top-dose-only effect, or another doubt; inactive = no such curve, though single readings can be large; an effect the other way counts as inactive or inconclusive.

Columns and labels:
[1] = target: Cellular tumor antigen p53 (Homo sapiens) (UniProt P04637); test: Primary qHTS for small molecule compounds that upregulate eGFP-tagged delta133p53alpha (in N-terminal) cells. (AID 2060322); details: NCI-H358 eGFP-delta133p53alpha fluorescence, 24 h; activation: hits give high values; note: nearly all actives have a fitted effect of over 75% in size; note: potency is the fitted concentration of half-maximal effect;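 for activation: cells pre-induced with doxycycline then dosed without doxycycline; series mostly up to about 56 µM; 0% = DMSO vehicle and 100% = reference activator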
Procedure, shortened: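 NCI-H358 cells pre-induced 24 h with 10 ng/ml doxycycline for eGFP-delta133p53alpha, plated dox-free and exposed 24 h at 37C to titrated compounds. Fixed, Hoechst-stained; gated GFP peak intensity by laser scanning cytometry, normalized to DMSO (0%) and 57.5 uM 5-azacytidine (100%).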

[2] = target: Aldehyde dehydrogenase, mitochondrial (Homo sapiens) (UniProt P05091); test: qHTS for Inhibitors of the Aldehyde Dehydrogenase Family (ALDH2) Primary screen (AID 2061308);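 note: plate controls were vehicle for no effect and reference inhibitor for full effect; nearly all actives have a fitted effect of over 55% in size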
[3] = target: Retinaldehyde dehydrogenase 3 (Homo sapiens) (UniProt P47895); test: qHTS for Inhibitors of the Aldehyde Dehydrogenase Family (ALDH1A3) Validation screen (AID 2061312); note: % is set by controls: 0 for no effect and ±100 for the full control effect; nearly all actives have a fitted effect of over 45% in size
[4] = target: Retinaldehyde dehydrogenase 3 (Homo sapiens) (UniProt P47895); test: qHTS for Inhibitors of the Aldehyde Dehydrogenase Family (ALDH1A3) Primary screen (AID 2061315);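 note: plate controls were DMSO vehicle for no effect and reference inhibitor for full effect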
[5] = BET inhibitor-based combinations targeting novel dependencies in MECOM-rearranged (r) AML: SET-2 cell line (AID 2202231); details: SET-2 AML cells viability, CellTiter-Glo luminescence, 48 h; viability: hits give low values, concentration not given here; note: nearly all actives have a fitted effect of over 35% in size; note: potency is the fitted concentration of half-maximal effect;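 for viability: plate controls were DMSO treated cells for no effect and wells without cells for full effect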
Procedure, shortened: (§1)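 Luminescent ATP readout (CellTiter-Glo) after 48 hr drug exposure gives viability. Curves span 11 concentrations and are normalized to DMSO and empty wells. Activity is reported as area under the curve and its Z-transform within each cell line.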

[6] = BET inhibitor-based combinations targeting novel dependencies in MECOM-rearranged (r) AML: OCI-AML3 cell line (AID 2202232); details: Potency: OCI-AML3 viability; note: nearly all actives have a fitted effect of over 35% in size; note: potency is the fitted concentration of half-maximal effect;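 for viability (% of control): series mostly up to about 46 µM; plate controls were DMSO vehicle wells for no effect and wells without cells for full effect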
Procedure, shortened: as §1

[7] = BET inhibitor-based combinations targeting novel dependencies in MECOM-rearranged (r) AML: MV-4-11 cell line (AID 2202233); note: nearly all actives have a fitted effect of over 45% in size; note: potency is the fitted concentration of half-maximal effect;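 for viability, % of control: plate controls were DMSO for no effect and blank wells for full effect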
Procedure, shortened: (§2)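 Luminescent ATP readout (CellTiter-Glo, 15 min at room temperature) after 48 hr drug exposure gave viability. Dose-response curves, normalized to DMSO and empty-well controls, were summarized as area under the curve and its mean-centred Z-score.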

[8] = BET inhibitor-based combinations targeting novel dependencies in MECOM-rearranged (r) AML: HNT-34 cell line (AID 2202234); note: nearly all actives have a fitted effect of over 35% in size; note: potency is the fitted concentration of half-maximal effect;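 for viability (% of control): plate controls were vehicle wells for no effect and cell-free wells for full effect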
Procedure, shortened: as §2

[9] = BET inhibitor-based combinations targeting novel dependencies in MECOM-rearranged (r) AML: UCSD-AML1 cell line (AID 2202235); note: nearly all actives have a fitted effect of over 40% in size; note: potency is the fitted concentration of half-maximal effect;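 for viability (% of control): series mostly up to about 46 µM; plate controls were DMSO vehicle wells for no effect and blank wells for full effect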
Procedure, shortened: as §2

[10] = BET inhibitor-based combinations targeting novel dependencies in MECOM-rearranged (r) AML: AML-191 cell line (AID 2202236; note: nearly all actives have a fitted effect of over 35% in size; note: potency is the fitted concentration of half-maximal effect;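 for viability (% of control): plate controls were vehicle wells for no effect and wells without cells for full effect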)
Procedure, shortened: as §1

[11] = BET inhibitor-based combinations targeting novel dependencies in MECOM-rearranged (r) AML: AML-194 cell line (AID 2202237; note: nearly all actives have a fitted effect of over 40% in size; note: potency is the fitted concentration of half-maximal effect;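 for viability (% of control): plate controls were vehicle wells for no effect and wells without cells for full effect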)
Procedure, shortened: as §1

Chain of Cellular tumor antigen p53 (Homo sapiens) (P04637 whole entry, looked up): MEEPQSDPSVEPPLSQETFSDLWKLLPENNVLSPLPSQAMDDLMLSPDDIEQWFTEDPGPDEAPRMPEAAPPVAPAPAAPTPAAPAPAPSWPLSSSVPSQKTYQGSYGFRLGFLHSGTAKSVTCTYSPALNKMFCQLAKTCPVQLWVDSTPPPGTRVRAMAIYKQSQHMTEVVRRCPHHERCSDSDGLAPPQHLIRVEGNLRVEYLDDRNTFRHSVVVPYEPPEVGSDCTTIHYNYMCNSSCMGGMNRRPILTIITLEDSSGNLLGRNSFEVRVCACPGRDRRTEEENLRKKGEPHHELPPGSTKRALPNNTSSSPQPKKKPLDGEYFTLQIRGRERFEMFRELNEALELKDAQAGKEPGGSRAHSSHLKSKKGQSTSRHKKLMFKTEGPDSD

O=C(c1ccc(NS(=O)(=O)c2cccc3cccnc23)cc1)N1CCN(CC2CC2)CC1
inactive: activation [1] -3.34% | Potency [2] | Potency [3] | Potency [4] | viability [5] 115% | Potency [6] | Potency [7] | Potency [8] | Potency [9] | Potency [10] | Potency [11]

CC(C)(C)c1cc(C(=O)O)c(NC(=O)Nc2ccc3[nH]ncc3c2)s1
inactive: activation [1] 7.87% and -13.8% | Potency [2] | Potency [3] | Potency [4] | viability [5] 118% | Potency [6] | Potency [8] | Potency [9] | Potency [10] | Potency [11]
active: Potency [7] 18.6 µM

COc1cc(CCc2cc(NC(=O)c3ccc(N4C[C@@H](C)N[C@@H](C)C4)cc3)n[nH]2)cc(OC)c1
inactive: activation [1] 1.33% and -3.34% | Potency [2] | Potency [3] | Potency [4]
active: Potency [5] 20.9 µM | Potency [6] 18.6 µM | Potency [7] 2.09 µM | Potency [8] 7.42 µM | Potency [9] 7.42 µM | Potency [10] 16.6 µM

CC(=O)Nc1ccc([C@H](C)C(=O)Nc2ncc(C(C)C)s2)cc1
active: Potency [1] 3.06 µM and 2.69 µM | Potency [5] 3.32 µM | Potency [6] 7.42 µM | Potency [7] 5.25 µM | Potency [8] 3.32 µM | Potency [9] 3.32 µM | Potency [10] 1.86 µM | Potency [11] 2.95 µM
inactive: Potency [2] | Potency [3] | Potency [4]

O=C(O)CCn1c2c(c3ccccc31)C[C@H](NS(=O)(=O)c1ccc(F)cc1)CC2
inactive: activation [1] 0.565% and -1.83% and 6.68% | Potency [2] | Potency [3] | Potency [4] | viability [5] 105% | Potency [6] | Potency [7] | Potency [8] | Potency [9] | Potency [10] | Potency [11]

CC(C)C[C@H](NC(=O)[C@H](Cc1ccccc1)NC(=O)c1cnccn1)B(O)O
inactive: Potency [2] | Potency [3] | Potency [4]
active: Potency [1] 968 nM and 379 nM | Potency [5] 0.0166 µM | Potency [6] 0.0105 µM | Potency [7] 0.0132 µM | Potency [8] 0.0148 µM | Potency [9] 0.0186 µM | Potency [10] 0.0186 µM | Potency [11] 0.0209 µM

O=C(COCC(=O)N1CCN(C(c2ccccc2)c2ccccc2)CC1)Nc1ccc(Cl)cc1C(=O)O
inactive: activation [1] -25.3% | Potency [2] | Potency [3] | Potency [4] | viability [5] 119% | Potency [6] | Potency [7] | Potency [8] | Potency [9] | Potency [10] | Potency [11]

Cn1c(CNc2ccc(C(=N)N)cc2)nc2cc(C(=O)N(CCC(=O)O)c3ccccn3)ccc21
inactive: activation [1] 22.7% and -0.477% | Potency [2] | Potency [3] | Potency [4] | viability [5] 116% | viability (% of control) [6] 119% [at 0.315 µM] | viability, % of control [7] 133% [at 0.315 µM] | viability (% of control) [8] 104% [at 0.315 µM] | viability (% of control) [10] 101% [at 0.315 µM] | viability (% of control) [11] 118% [at 0.315 µM]

O=C(O)CCNc1cc(N2CCc3ccccc3CC2)nc(-c2ccccn2)n1
inactive: activation [1] -6.15% and -0.477% and 0.955% | Potency [2] | Potency [3] | Potency [4] | viability [5] 103% | Potency [6] | Potency [7] | Potency [8] | Potency [9] | Potency [10] | Potency [11]

CCOCc1nc2c(N)nc3ccccc3c2n1CC(C)(C)O
inactive: activation [1] 4.77% | Potency [2] | Potency [3] | Potency [4] | viability [5] 108% | Potency [6] | Potency [7] | Potency [8] | Potency [9] | Potency [10] | Potency [11]

Cc1c(F)cc(C(=O)NC2CC2)cc1-c1ccc(C(=O)NCC(C)(C)C)cn1
inactive: activation [1] 2.86% | Potency [2] | Potency [3] | Potency [4] | viability [5] 92.7% | Potency [6] | Potency [7] | Potency [8] | Potency [9] | Potency [11]

COC(=O)Nc1nc2ccc(C(=O)c3ccc(F)cc3)cc2[nH]1
inactive: activation [1] 8.15% and 21.5% | Potency [2] | Potency [3] | Potency [4]
active: Potency [5] 0.833 µM | Potency [6] 0.59 µM | Potency [7] 0.742 µM | Potency [8] 0.417 µM | Potency [9] 0.468 µM | Potency [10] 0.332 µM | Potency [11] 0.332 µM

Cc1cc2c(s1)Nc1ccccc1N=C2N1CCN(C)CC1
inactive: activation [1] -5.86% and 20.9% and -11.5% | Potency [2] | Potency [3] | Potency [4] | viability [5] 111% | Potency [6] | Potency [7] | Potency [8] | Potency [9] | Potency [10] | Potency [11]

Nc1nc(F)nc2c1ncn2[C@@H]1O[C@H](CO)[C@@H](O)[C@@H]1O
inactive: activation [1] -5.02% and -9.07% | Potency [2] | Potency [3] | Potency [4]
active: Potency [5] 14.8 µM | Potency [6] 10.5 µM | Potency [7] 9.34 µM | Potency [8] 14.8 µM | Potency [9] 1.05 µM | Potency [10] 2.95 µM | Potency [11] 3.72 µM

CCCCc1oc2ccc(NS(C)(=O)=O)cc2c1C(=O)c1ccc(OCCCN(CCCC)CCCC)cc1
active: Potency [5] 18.6 µM | Potency [6] 14.8 µM | Potency [7] 10.5 µM | Potency [8] 11.8 µM | Potency [9] 10.5 µM | Potency [10] 10.5 µM | Potency [11] 10.5 µM
inactive: activation [1] 2.56% | Potency [2] | Potency [3] | Potency [4]

COc1cccc2c(NCc3ccccc3)nc(-n3c(N)nc4ccccc43)nc12
inactive: activation [1] -21.2% | Potency [2] | Potency [3] | Potency [4]
active: Potency [5] 7.42 µM | Potency [6] 3.32 µM | Potency [7] 7.42 µM | Potency [8] 3.72 µM | Potency [9] 4.17 µM | Potency [10] 2.95 µM | Potency [11] 2.63 µM

OC[C@H]1O[C@@H](Oc2cc(O)cc(/C=C/c3ccc(O)cc3)c2)[C@H](O)[C@@H](O)[C@@H]1O
inactive: activation [1] -6.21% | Potency [2] | Potency [3] | Potency [4] | viability [5] 115% | Potency [6] | Potency [7] | Potency [8] | Potency [9] | Potency [11]

COc1ccc(-n2c(SCCCN3C(=O)c4cccc5cccc(c45)C3=O)nnc2-c2ccncc2)cc1
inactive: activation [1] -13.4% | Potency [2] | Potency [3] | Potency [4] | viability [5] 102% | Potency [6] | Potency [7] | Potency [8] | Potency [9] | Potency [10] | Potency [11]

Cc1nnc(C(C)C)n1C1CC2CCC(C1)N2CCC(NC(=O)C1CCC(F)(F)CC1)c1ccccc1 (stereo unspecified)
inactive: activation [1] -3.82% | Potency [2] | Potency [3] | Potency [4] | viability [5] 109% | Potency [6] | Potency [7] | Potency [8] | Potency [9] | Potency [10] | Potency [11]

CCCCNc1ncc2c(-c3ccc(CN4CCN(C)CC4)cc3)cn(C3CCC(O)CC3)c2n1 (stereo unspecified)
inactive: Potency [2] | Potency [3] | Potency [4]
active: Potency [1] 21.3 µM | Potency [5] 14.8 µM and 11.8 µM | Potency [6] 6.61 µM and 4.68 µM | Potency [7] 59 nM and 93.4 nM | Potency [8] 1.05 µM and 1.18 µM | Potency [9] 4.17 µM and 3.32 µM | Potency [10] 833 nM and 1.18 µM | Potency [11] 742 nM and 1.05 µM

Cc1nc(Nc2n[nH]c3c2CN(C(=O)N[C@H](CN(C)C)c2ccccc2)C3(C)C)c2sccc2n1
inactive: Potency [2] | Potency [3] | Potency [4]
active: Potency [1] 10.7 µM | Potency [5] 1.48 µM | Potency [6] 0.468 µM | Potency [7] 0.0235 µM | Potency [8] 1.18 µM | Potency [9] 0.148 µM | Potency [10] 1.18 µM | Potency [11] 1.66 µM

O=C(c1ccc(C(=O)N2CCC(N3CCCC3)CC2)c(Nc2ccccc2)c1)N1CCC(N2CCCC2)CC1
inactive: activation [1] 3.03% and -7.82% | Potency [2] | Potency [3] | Potency [4] | viability [5] 111% | Potency [6] | Potency [9] | Potency [11]
active: Potency [7] 9.34 µM
